We go through 27 molecules from PubChem BioAssay (NCI).

The structures appear in SMILES notation. Values joined by “and” are separate entries in the source; they are usually repeats but may differ in a detail not shown here. Equal entries are not always repeated. About 83,000 compounds went through this panel and 20% of them were active in at least one assay; those are over-represented in the sample as a whole.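 Negative percent growth values reflect cell death: -40 means 40% of the cells present at the start died, and -100 means all died.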 Values without a mark were called inactive. Active and inactive are the calls of the source. The calls were made as follows: active = growth percent below 10; inactive = the rest.

The subject of this test is HL-60(TB) leukemia. Nature of the test: NCI-60 one-dose screen, 48 h (100 = growth as untreated, 0 = no growth, -100 = all killed). To be noted: 10 µM unless noted.
In the case of `CSc1nnc(-c2cnn3c2NC(c2ccccc2)C3)n1-c1ccc(C(F)(F)F)cc1` (configuration not stated), the growth was 73.6%.

`COc1ccc(-c2ccc(NNC(=O)c3ccc(F)cc3)nn2)cc1OC`: the growth is 46.9%.

`CN(Cc1ccccc1)c1nc(Cl)c(C2CC(c3ccc(Cl)cc3)=Cc3[nH][nH]c(=O)c32)s1` (configuration not stated): the growth was 104%.

`COC1C(OC(N)=O)C(O)C(Oc2ccc3c(O)c(NC(=O)c4ccc(O)c(CC=C(C)C)c4)c(=O)oc3c2C)OC1(C)C` (configuration not stated): the growth was 74% and 106%.

Regarding `C#CCOc1cccc(Nc2ncnc3ccc(NC(=O)CCl)cc23)c1`, the growth is -58.4% (active).

As for `N#C/C(=C\c1ccc2c(c1)OCO2)n1nnc2cc(F)c(F)cc21`, the growth is 38.6%.

On to `COc1ccc(Cn2c(NCCCN(C)C)nc(=O)n(Cc3ccc(F)cc3)c2=O)cc1`, for which the growth is 95.7%.

As for `O=C1Nc2c(ccc(Cl)c2Cl)/C1=C/c1ccc(F)cc1`, the growth is 71.4%.

With `Cc1nc2n(c(=O)c1CCN1CCC(c3noc4cc(F)ccc34)CC1)CCC[C@@H]2O`, the growth was 89.7%.

Regarding `CC(=O)Nc1nc(C)c(C(=O)NNS(=O)(=O)c2ccccc2)s1`, the growth was 174%.

Regarding `COc1ccc2[nH]c(O)c(C(=Nc3ccc(N(C)C(=O)CN4CCN(C)CC4)cc3)c3ccccc3)c2c1`, the growth is -14.9% (active).

As for `Cc1nn(-c2ccccc2)c(N2CCOCC2)c1/C=N/N=c1\sc2ccccc2n1C`, the growth is 67.2%.

For the molecule `COc1cc2c(cc1-c1c(C)noc1C)ncc1nc(C3CCOCC3)n([C@H](C)COC(F)F)c12`, the growth was 27.5%.

For the molecule `O=[N+]([O-])c1cccc2cc(S(=O)(=O)O)ccc12`, the growth is 76.9%.

In the case of `Nc1cc(N)c2cccnc2c1O`, the growth is 59.6%.

As for `CCCCCCCCCC(=O)Oc1ccc(/C(=C(/C)c2ccccc2)c2ccc(OCCN3CCCC3)cc2)cc1`, the growth was -30.4% (active).

Take `COc1ccc(-c2cc(-c3cn(-c4cccc(Cl)c4)nc3-c3ccc(OC)cc3)[nH]c(=S)n2)cc1`: the growth is 60.4%.

In the case of `CS(=O)(=O)c1cccc(-c2c(-c3cccc(OS(N)(=O)=O)c3)nc3sccn23)c1`, the growth was 102%.

Take `CCN(CC)CCCNc1nc(C)cc(Nc2ccc3nc(C)cc(N)c3c2)n1`: the growth is 106%.

In the case of `COc1cc(-c2ccc(N=Nc3ccc4c(S(=O)(=O)O)ccc(N)c4c3O)c(OC)c2)ccc1N=Nc1ccc2c(S(=O)(=O)O)ccc(N)c2c1O`, the growth is 115%.

For the molecule `Cc1ccc(-c2nc3nc(-c4ccccc4)nc(N4CCNCC4)c3o2)cc1`, the growth is -68.4% (active).

Take `COc1cccc(C(=O)N(c2ccc(F)c(F)c2)C(C(=O)NC(C)(C)C)c2cc3c(C)cc(C)cc3nc2Cl)c1` (configuration not stated): the growth was 63.3%.

Turning to `Cc1cc(C(=O)O)c(N)c(C)n1`, the growth is 102%.

With `CCN1CCN(CCNc2nccc(-c3c(-c4cccc(O)c4)nc4sccn34)n2)S1(=O)=O`, the growth is 64% and 91.9%.

For the molecule `COc1ccc(/C=C2\COc3ccc(O)cc3C2=O)c(OC)c1OC`, the growth is 12.7%.

Regarding `Nc1nc(N)c2[nH]cnc2n1`, the growth is 87.5%.

With `COc1cc2cc(Oc3ccc(NC(=O)Nc4cc(C(F)(F)F)cc(C(F)(F)F)c4)cc3)c(C)nc2cc1OCCN1CCOCC1`, the growth was 1.68% (active).
